Screening data as filed in PubChem BioAssay.
BRCA1 expr up – increases BRCA1 expression; MCF7-BRCA1-FFLuc reporter, luminescence, 48 h; response scale: scaled: vehicle 0%, 10 µM genistein 100%; Potency, µM (highest dose often 46.1 µM), actives largely listed as activators; 380,000 tested, 1.1% active; AID 624202; note: nearly all actives have a fitted effect of over 80% in size
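Compounds are tested at multiple concentrations on MCF7 BRCA1-luciferase reporter cells seeded at 2000 per well; after 48 h, a single luminescence end-point is taken and curves fitted to the normalized data.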
Nrf2 ARE act – activates Nrf2 signaling | Potency, µM (doses to about 46.1 µM), actives largely listed as activators | AID 624171 | AREc32 ARE-luciferase reporter (MCF7-derived line), luminescence, 24 h | 410,000 tested, 0.31% active; note: nearly all actives have a fitted effect of over 65% in size
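Nrf2 activation is followed as ARE-luciferase induction in the AREc32 line after one day of compound treatment; luminescence is read with Steady-Glo.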
Nrf2 inh – blocks Nrf2 signaling; A549 ARE-Fluc reporter, luciferase luminescence, 18-24 h; Potency, µM (series often up to 46 µM), actives largely listed as inhibitors; 360,000 tested, 2.1% active; AID 504444; note: nearly all actives have a fitted effect of over 60% in size
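Reporter: ARE-Fluc in A549. Exposure: 18-24 h, 37 °C, 5% CO2, 5% FBS OPTI-MEM. Readouts: fluorescent cytotoxicity (CellTiter-Fluor), then luminescent Nrf2 signal after BugLite.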
A549 tox – kills or reduces viability of A549 cells in Nrf2 counter-screen; A549 ARE-Fluc cells, CellTiter-Fluor viability, 18-24 h; Potency, µM (titrated, usually from 46 µM), most hits filed as inhibitors; 390,000 tested, 0.16% active
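A549 ARE-Fluc cells in 5% FBS OPTI-MEM, 5000 cells/well, rested 2 h then exposed to compounds in concentration-response for 18-24 h at 37 °C. Viability by CellTiter-Fluor fluorescence (Ex 405/Em 525) after 30 min; luciferase luminescence (BugLite, 15 min, RT) read afterwards.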
p53 reactivation – mutant p53 re-activation in reporter cells; H1299 p53-A138V BP100-luciferase reporter, luminescence, 24 h; Potency, µM (series often up to 92.2 µM), most hits filed as activators; 320,000 tested, 0.063% active; AID 504706; note: nearly all actives have a fitted effect of over 45% in size
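p53-null H1299 cells stably carrying temperature-sensitive p53-A138V and a BP100-luciferase reporter were pinned with compounds (4-point, 1:5 series) and held 24 hrs at 37 deg C. Luminescence was read 10 min after detection reagent.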
IL2 activator – activates IL-2 in a cell-based reporter assay; IL-2 activation reporter assay, cell-based qHTS; stimulated with anti-CD3/CD4/CD28 beads; in transgenic mouse T cells; activation, % (series mostly up to about 46 µM); 360,000 tested, 0.065% active; AID 652025; in the data active = activation above about 50%; inconclusive = mostly about 30% to 49%
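Readout is EGFP and DsRed signal by fluorescent plate cytometry after 18 h at 37 degrees C. Transgenic mouse T cells (750/well) received compound for 60 min before bead stimulation (anti-CD3, anti-CD4, anti-CD28); memory T cells served as non-tolerant control.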
Of the large screens only hits and unclear results are named; the others gave an inactive call. Shown are actives, neighbours in structure and some others; about 3.2% of the full set was active somewhere. Unless noted, calls come from the whole dose curve; as a rule, active = well fitted curve in the direction sought with a large enough effect; inconclusive = small, poorly fitted or top-dose-only effect, or another doubt; inactive = no such curve, though single readings can be large; an effect the other way counts as inactive or inconclusive.

Cc1cc(C)cc(NC(=O)Nc2cccnc2)c1	none
CC(=O)c1c(C)[nH]c(C(=O)OCC(=O)Nc2cc(C)on2)c1C	Nrf2 inh inconclusive
CC(=O)N1CCN(c2cc(N3CCc4ccccc4C3)c(F)cc2[N+](=O)[O-])CC1	Nrf2 inh 23µM, A549 tox inconclusive
O=C(OCCN1CCOCC1)c1ccc2c(c1)OCCO2	BRCA1 expr up 7.9µM, Nrf2 inh inconclusive (no result: p53 reactivation)
COc1ccc(C(C(=O)NC2CCCCC2)N(Cc2cccs2)C(=O)Cc2c[nH]c3ccccc23)cc1OC (configuration not stated)	Nrf2 inh 23µM, A549 tox inconclusive
Cn1c(=O)n(C)c2cc([N+](=O)[O-])c(N3CCN(C(=O)c4ccc(F)cc4)CC3)cc21	Nrf2 inh 18µM
CC(=O)c1c(C)[nH]c(C(=O)OCC(=O)Nc2ccc(Cl)cc2[N+](=O)[O-])c1C	Nrf2 inh 21µM
Cn1c(=O)c2[nH]c(COc3ccc(C(C)(C)C)cc3)nc2n(C)c1=O	Nrf2 inh 12µM
O=C(C[n+]1cc(-c2ccc(F)cc2)n2c1CCC2)c1cccs1	BRCA1 expr up 2µM, Nrf2 inh inconclusive
c1ccc(OCc2nc3ccccc3[nH]2)cc1	BRCA1 expr up inconclusive, Nrf2 inh inconclusive, p53 reactivation inconclusive (no result: A549 tox)
COc1ccc(N2CCN(C(=O)c3cc(-c4cc(OC)ccc4OC)nc4ccccc34)CC2)cc1	none (no result: p53 reactivation)
Cc1ccc(N(C(=O)Cc2c[nH]c3ccccc23)C(C(=O)NC2CCCCC2)c2ccco2)cc1 (configuration not stated)	Nrf2 inh 18µM, A549 tox inconclusive
O=C(c1ccc(F)cc1)N1CCN2C(=O)c3ccccc3C12c1ccc(Cl)cc1 (configuration not stated)	none
COc1ccccc1CNC(=O)COC(=O)c1cc(-c2ccco2)nc2ccccc12	Nrf2 ARE act inconclusive
O=C(NCc1ccccc1)c1cnc2n(c1=O)CCS2	none
COc1ccccc1CNC(=O)c1cn(C)c2ccc(S(=O)(=O)N(C)C3CCCCC3)cc2c1=O	none (no result: BRCA1 expr up, p53 reactivation, IL2 activator)
CN(CC(O)CON=C1c2ccccc2-c2ccccc21)S(=O)(=O)c1ccc(Br)cc1 (configuration not stated)	Nrf2 inh 21µM, A549 tox inconclusive
CC1CCC(C(=O)NC(C(=O)OCC(=O)c2ccccc2)C(C)C)CC1 (configuration not stated)	Nrf2 inh 16µM (no result: p53 reactivation, IL2 activator)
CS(=O)(=O)c1ccc2nc(NC(=O)c3ccccc3)sc2c1	BRCA1 expr up inconclusive, Nrf2 inh inconclusive (no result: p53 reactivation)
CCCn1c2ccccc2c2cnn(CC(=O)N(CCCOC(C)C)Cc3ccco3)c(=O)c21	Nrf2 inh inconclusive (no result: BRCA1 expr up, p53 reactivation, IL2 activator)
O=C(Nc1ccc(O)cc1)c1ccc(NC(=O)C2CCCO2)cc1 (configuration not stated)	none
CC(=O)c1c(C)[nH]c(C(=O)COc2ccc(C#N)cc2)c1C	Nrf2 inh 12µM
CC(=O)N1CCSc2ccc(S(=O)(=O)Nc3cccc(C)c3)cc21	Nrf2 inh inconclusive
COC(=O)c1scc(-c2ccc(C)cc2)c1S(=O)(=O)N1CCN(c2ccc(F)cc2)CC1	Nrf2 inh inconclusive (no result: BRCA1 expr up, p53 reactivation, IL2 activator)
CCN(CC(O)CON=C1c2ccccc2-c2ccccc21)S(=O)(=O)c1ccc(Cl)cc1 (configuration not stated)	Nrf2 inh inconclusive
CC(=O)c1ccc(NS(=O)(=O)c2ccc(C)cc2)cc1	none
CCc1cccc(NC(=O)Cn2c(=O)n(CCc3ccc(OC)c(OC)c3)c(=O)c3ccccc32)c1	none (no result: p53 reactivation, IL2 activator)
Cc1ccc(S(=O)Cc2ccc(C(=O)NCc3ccc(OC(C)C)cc3)o2)cc1 (configuration not stated)	Nrf2 inh inconclusive (no result: BRCA1 expr up, p53 reactivation, IL2 activator)
COc1ccc(/C=C2\OC(=O)c3c(OC)cccc32)cc1OC	BRCA1 expr up 10µM, Nrf2 inh inconclusive
COc1cc(S(=O)(=O)Nc2ccc(C)cc2)ccc1N=Cc1c(C)[nH]n(-c2ccc(C)cc2)c1=O	none
CCc1ccccc1Nc1cc(C(=O)NCCc2ccccc2)c2ccccc2n1	Nrf2 inh inconclusive (no result: BRCA1 expr up, p53 reactivation, IL2 activator)
Cc1ccc(C)c(NC(=S)NC(NC(=O)OCc2ccccc2)C(Cl)(Cl)Cl)c1 (configuration not stated)	Nrf2 inh inconclusive
CCc1cccc(NC(=O)Cn2c(=O)n3nc(-c4cccc(F)c4)nc3c3ccccc32)c1	Nrf2 ARE act 5.6µM (no result: BRCA1 expr up, Nrf2 inh, p53 reactivation, IL2 activator)
COc1ccc(S(=O)(=O)N2CCCCC2)cc1NC(=O)CSc1ncnc2ccccc12	none
O=C(c1ccc([N+](=O)[O-])o1)N1CCc2ccccc2C1	Nrf2 inh inconclusive
COc1cc(C(c2c(C)[nH][nH]c2=O)c2c(C)[nH][nH]c2=O)ccc1OCc1ccc([N+](=O)[O-])cc1	BRCA1 expr up 3.2µM, p53 reactivation inconclusive
CCN(CC(O)CON=C1c2ccccc2-c2ccccc21)S(=O)(=O)c1ccc(C)cc1 (configuration not stated)	Nrf2 inh 21µM, A549 tox inconclusive
Cc1nn(Cc2ccccc2)c(C)c1C(=O)OCC(=O)c1cc(C)n(CC(F)(F)F)c1C	Nrf2 inh 16.4µM
O=C(Cn1c(=O)n2nc(-c3cccc(F)c3)nc2c2ccccc21)NCc1ccc(Cl)cc1	none (no result: BRCA1 expr up, Nrf2 inh, p53 reactivation, IL2 activator)
CCn1nc(C(=O)Nc2cccc3ccccc23)c(Cl)c1Cl	Nrf2 ARE act 7.1µM
Cc1cc(N2CCN(C)CC2)ccc1NC(=O)c1c2c(nc3ccccc13)CCN(Cc1ccccc1)C2	Nrf2 inh 18µM, A549 tox 10µM
O=C(c1ccc(CSc2nc3ccncc3[nH]2)cc1)N1CCN(c2cccc(Cl)c2)CC1	Nrf2 inh 21µM
CCCOC(=O)c1ccc(NC(=O)C2CCCO2)cc1 (configuration not stated)	BRCA1 expr up 11µM, p53 reactivation inconclusive
